Molecules are shown by their SMILES. Values joined by “and” are separate entries in the source; they are usually repeats but may differ in a detail not shown here. Equal values may be shown once. Records with an inconclusive call do not appear. More than one record can exist for a structure, and the calls need not agree. Active and inactive are the calls of the source. Unless noted, the call rests on the fitted dose curve; in most records, active means well fitted curve in the direction sought with a large enough effect in the repeat runs; inconclusive means weak or mixed curves; inactive means no such curve, though single readings can be large; an effect the other way counts as inactive or inconclusive.

The record followed here is PubChem BioAssay (Tox21).

Assay [1] in a line: qHTS assay to identify small molecule antagonists of the androgen receptor (AR) signaling pathway using the MDA cell line in the presence of 0.5 nM R1881 - cell viability counter screen (AID 1259242). Further: nearly all actives have a fitted effect of over 45% in size. Further: potency means the concentration at half of the fitted maximal effect. In a few lines: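 Counter screen for cytotoxicity run in the same wells as the AR antagonist reporter screen: MDA-kb2 cells were treated 16 hr with test compounds and 0.5 nM R1881, then live-cell protease activity was measured by fluorescence.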

A short description of assay [2]: qHTS assay to identify small molecule phospholipidosis (PLD) inducers (AID 1259344; active means well fitted curve in the direction sought with a large enough effect; an effect the other way counts as inactive or inconclusive). The gist of the method: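 HepG2 cells on collagen I, attached 4 h at 37 C, were co-treated with compound and LipidTOX Red dye for 24 h at 37 C, then fixed with paraformaldehyde plus Hoechst 33342 and imaged by high-content microscopy for phospholipid accumulation.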
(In general: Quantitative high-throughput screening tests each substance at several concentrations.)

A short description of assay [3]: qHTS assay to identify small molecule HDAC inhibitors (AID 1259364). Further: top concentration of the series differs between compounds; nearly all actives have a fitted effect of over 45% in size. The gist of the method: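 Luminescence from a cell-permeant luminogenic class I/II HDAC substrate reports endogenous deacetylase activity in intact HCT-116 cells treated with compounds for 2 h.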
Assay [4] can be described thus: qHTS assay to identify small molecule HDAC inhibitors - cell viability counter screen (AID 1259365). Further: nearly all actives have a fitted effect of over 50% in size. Further: potency means the concentration at half of the fitted maximal effect. The gist of the method: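 To flag cytotoxic hits, 1,500 wild-type HCT-116 cells per well, plated the day before, receive test compounds for 2hr at 37 C before CellTiter-Glo reagent and a luminescence read.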
Assay [5] in a line: qHTS assay to identify small molecule agonists of the sonic hedgehog signaling (Shh) pathway - cell viability counter screen (AID 1259366). Further: nearly all actives have a fitted effect of over 50% in size. Further: potency means the concentration at half of the fitted maximal effect. In a few lines: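 Fluorescence from CellTiter-Fluor reports live cells in this counter screen. NIH/3T3-derived Gli1-Luc reporter cells receive test compounds for 24hr at 37C; reagent goes in at 23hr.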
A short description of assay [6]: qHTS assay to identify small molecule antagonists of the sonic hedgehog signaling (Shh) pathway - cell viability counter screen (AID 1259367). Further: nearly all actives have a fitted effect of over 55% in size. Further: potency means the concentration at half of the fitted maximal effect. In a few lines: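 NIH/3T3-derived Gli1-Luc reporter cells (2,000 per well) rested 4 hr at 37 C, then received DMSO compounds plus conditioned medium. After 23 hr of treatment, CellTiter-Fluor was added for 1 hr at 37C and fluorescence read.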

Assay [7] in a line: qHTS assay to identify small molecule agonists of the sonic hedgehog signaling (Shh) pathway (AID 1259368; calls by dose curve;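 further: NIH/3T3-derived 3T3Gli1-Luc cells carrying a stable Gli1-driven firefly luciferase reporter; series mostly up to about 92 µM; nearly all actives have a fitted effect of over 15% in size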). In a few lines: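 3T3Gli1-Luc (NIH/3T3 clone, stable Gli1-Luc); 4 hr pre-incubation, then cpd in DMSO 24 hr, 37 C/5% CO2; luciferase reagent 30 min RT; luminescence.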
Assay [8] is described as follows: qHTS assay to identify small molecule antagonists of the sonic hedgehog signaling (Shh) pathway (AID 1259369; calls by dose curve; further: nearly all actives have a fitted effect of over 45% in size; further: potency means the concentration at half of the fitted maximal effect). In a few lines: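 3T3Gli1-Luc, conditioned-medium-stimulated, 24hr cpd, 37C/5% CO2; Gli1-driven firefly Luc luminescence after 30min RT with luciferase reagent. Cells plated 4hr before cpd.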
Assay [9] can be described thus: qHTS assay to identify small molecule agonists of the androgen receptor (AR) signaling pathway in the presence of an antagonist - cell viability counter screen (AID 1259379). Further: nearly all actives have a fitted effect of over 25% in size. Further: potency means the concentration at half of the fitted maximal effect. In a few lines: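 Cells: MDA-kb2 (MMTV-luc, AR and GR elements), 3,000/well, 5 hr settle. Added: nilutamide 3.0uM final, then compounds (15 conc.). Incubation: 16 hr, 37C, no CO2. Read-out: CellTiter-Fluor, 1 hr, fluorescence.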

A short description of assay [10]: qHTS assay to identify small molecule antagonists of the estrogen receptor beta (ER-beta) signaling pathway - cell viability counter screen (AID 1259382). Further: nearly all actives have a fitted effect of over 55% in size. Further: potency means the concentration at half of the fitted maximal effect. In a few lines:
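Cells: ER-beta-UAS-bla HEK293T, 2,000/well, 2% CS-FBS, 6 hr settle. Cpd + E2 (1nM final), 16 hr, 37C/5% CO2. Bla FRET substrate 2 hr RT, then CellTiter-Glo 30 min RT, luminescence.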

Assay [11] is described as follows: qHTS assay to identify small molecule agonists or antagonists of the thyroid stimulating hormone receptor (TSHR) signaling pathway - wild type cell line counter screen (AID 1259384; calls by dose curve). In a few lines: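 Wild-type HEK293 cells were plated 18 h at 37 C/5% CO2, pin-dosed with compound plus Ro20-1724 medium, held 30 min at room temperature, then given cAMP-d2 and anti-cAMP-cryptate; fluorescence was read after 1 h. Fifteen concentrations, triplicate.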

A short description of assay [12]: qHTS assay to identify small molecule agonists of the estrogen receptor alpha (ER-alpha) signaling pathway in the presence of an antagonist - cell viability counter screen (AID 1259386).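 Further: cells exposed to compounds for 22 h at 37 °C before the viability read; nearly all actives have a fitted effect of over 30% in size.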 Further: potency means the concentration at half of the fitted maximal effect. The gist of the method:
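VM7Luc4E2, stripped-serum pre-culture 5 d; 24hr plating; +ICI-182,780 10.0nM final; cpds 15 conc, 22hr, 37C/5% CO2; CellTiter-Fluor added at 21hr, fluorescence 1hr later.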

Assay [13] has as its target Estrogen receptor (Homo sapiens) (UniProt P03372). As to the kind of experiment: qHTS assay to identify small molecule antagonists of the estrogen receptor alpha (ER-alpha) signaling pathway using the BG1 cell line in the presence of 0.1 nM 17-beta-estradiol (AID 1259244). Further: nearly all actives have a fitted effect of over 50% in size. Further: potency means the concentration at half of the fitted maximal effect. In a few lines: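 Cells: VM7Luc4E2, endogenous ER-alpha, 4x ERE-luc stable. Pre-culture 5 d, phenol red-free, charcoal-stripped FBS. Plated 24 h, compound + E2 0.1 nM final, 22 h 37C/5% CO2. Readout ONE-Glo luminescence.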

For assay [14], the target named is Estrogen receptor beta (Homo sapiens) (UniProt Q92731). Put plainly: qHTS assay to identify small molecule agonists of the estrogen receptor beta (ER-beta) signaling pathway (AID 1259377; active means well fitted activation curve with a large enough effect in the signal ratio in the repeat runs, not every such curve was filed as active; the % refers to the signal ratio). The gist of the method: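 Screening used GripTite ER-beta-UAS-bla cells held in 2% charcoal-stripped FBS medium. After overnight (16 hr) compound incubation at 37C, beta-lactamase activity was detected with a FRET substrate by fluorescence.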
Chain of Estrogen receptor beta (Homo sapiens) (Q92731 whole entry, looked up): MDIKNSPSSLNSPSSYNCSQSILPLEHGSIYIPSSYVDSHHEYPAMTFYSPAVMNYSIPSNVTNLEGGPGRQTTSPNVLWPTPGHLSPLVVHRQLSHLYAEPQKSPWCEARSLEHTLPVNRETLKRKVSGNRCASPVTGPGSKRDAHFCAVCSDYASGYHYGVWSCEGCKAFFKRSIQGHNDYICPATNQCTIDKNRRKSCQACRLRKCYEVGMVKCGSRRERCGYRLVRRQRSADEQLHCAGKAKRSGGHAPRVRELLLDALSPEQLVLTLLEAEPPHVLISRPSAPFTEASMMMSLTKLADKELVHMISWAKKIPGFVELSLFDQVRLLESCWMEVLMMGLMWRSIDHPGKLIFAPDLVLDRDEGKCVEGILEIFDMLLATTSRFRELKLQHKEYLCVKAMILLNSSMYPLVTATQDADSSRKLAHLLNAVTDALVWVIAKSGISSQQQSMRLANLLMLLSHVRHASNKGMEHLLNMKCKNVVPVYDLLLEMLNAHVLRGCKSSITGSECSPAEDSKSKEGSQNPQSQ

In assay [15] the target is Androgen receptor (Homo sapiens) (UniProt P10275). Put plainly: qHTS assay to identify small molecule agonists of the androgen receptor (AR) signaling pathway in the presence of an antagonist (AID 1259381; calls by dose curve; further: nearly all actives have a fitted effect of over 15% in size). In a few lines:
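MDA-kb2 cells, 3,000/well, rested 5hr at 37C/0% CO2 → nilutamide 3.0uM final or buffer → compounds, 15 conc. → 16hr at 37C → ONE-Glo, 30min RT → luminescence.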

For assay [16], the target named is Estrogen receptor (Homo sapiens) (UniProt P03372). As to the kind of experiment: qHTS assay to identify small molecule agonists of the estrogen receptor alpha (ER-alpha) signaling pathway in the presence of an antagonist (AID 1259383; calls by dose curve; further: top concentration of the series differs between compounds; nearly all actives have a fitted effect of over 15% in size). The gist of the method:
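VM7Luc4E2, endog. ER-alpha + 4×ERE-luc; charcoal-stripped FBS, phenol red-free, 5 d; 24hr plating; +10.0nM ICI-182,780 (final); cpds 15 conc, 22hr, 37C/5% CO2; ONE-Glo luminescence.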

Assay [17] concerns the target Thyrotropin receptor (Homo sapiens) (UniProt P16473). Put plainly: qHTS assay to identify small molecule antagonists of the thyroid stimulating hormone receptor (TSHR) signaling pathway (AID 1259385; calls by dose curve; further: nearly all actives have a fitted effect of over 20% in size; further: potency means the concentration at half of the fitted maximal effect). In a few lines: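 TSHR-HEK293 cells were plated and held 18 h at 37C/5% CO2, then given compound plus Ro20-1724 and stimulated with TSH at 1.5 ng/mL final. After 30 min at room temperature, cAMP was detected with cAMP-d2/anti-cAMP-cryptate (1 h) by fluorescence.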

In assay [18] the target is Estrogen receptor beta (Homo sapiens) (UniProt Q92731). As to the kind of experiment: qHTS assay to identify small molecule antagonists of the estrogen receptor beta (ER-beta) signaling pathway (AID 1259378; active means well fitted inhibition curve with a large enough effect in the signal ratio in the repeat runs, not every such curve was filed as active; the % refers to the signal ratio). In a few lines: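 ER-beta-UAS-bla HEK293T (GripTite) cells in 2% charcoal-stripped FBS medium were preincubated 6 hr at 37C, dosed with compound, then stimulated with 1 nM E2 (final) for 16 hr; beta-lactamase reporter read by B/G FRET fluorescence after 2 hr substrate loading.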

A short description of assay [19]: qHTS assay to identify small molecule agonists of the estrogen receptor beta (ER-beta) signaling pathway - cell viability counter screen (AID 1259380). Further: nearly all actives have a fitted effect of over 30% in size. Further: potency means the concentration at half of the fitted maximal effect. In a few lines:
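HEK293T ER-beta-UAS-bla; 2% CS-FBS; 6 hr pre-plate, 16 hr cpd at 37C/5% CO2; LiveBLAzer read first, then CellTiter-Glo 30 min RT, luminescence.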

Chain of Estrogen receptor (Homo sapiens) (P03372 whole entry, looked up): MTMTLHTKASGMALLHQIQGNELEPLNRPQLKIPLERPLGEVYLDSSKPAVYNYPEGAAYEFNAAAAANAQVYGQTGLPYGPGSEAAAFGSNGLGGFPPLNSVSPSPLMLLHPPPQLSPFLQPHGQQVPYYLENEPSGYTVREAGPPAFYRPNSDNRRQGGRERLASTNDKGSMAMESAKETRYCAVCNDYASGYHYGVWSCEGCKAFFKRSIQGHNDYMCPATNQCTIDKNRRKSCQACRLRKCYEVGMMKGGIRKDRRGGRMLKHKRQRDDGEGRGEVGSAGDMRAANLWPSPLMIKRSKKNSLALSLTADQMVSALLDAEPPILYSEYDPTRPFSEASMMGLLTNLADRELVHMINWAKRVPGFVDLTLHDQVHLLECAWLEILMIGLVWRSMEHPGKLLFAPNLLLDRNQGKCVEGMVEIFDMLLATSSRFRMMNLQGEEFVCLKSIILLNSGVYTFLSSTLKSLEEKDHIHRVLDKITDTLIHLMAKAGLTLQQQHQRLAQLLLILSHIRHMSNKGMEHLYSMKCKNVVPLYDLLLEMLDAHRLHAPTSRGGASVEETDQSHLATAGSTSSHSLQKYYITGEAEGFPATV
Chain of Thyrotropin receptor (Homo sapiens) (P16473 whole entry, looked up): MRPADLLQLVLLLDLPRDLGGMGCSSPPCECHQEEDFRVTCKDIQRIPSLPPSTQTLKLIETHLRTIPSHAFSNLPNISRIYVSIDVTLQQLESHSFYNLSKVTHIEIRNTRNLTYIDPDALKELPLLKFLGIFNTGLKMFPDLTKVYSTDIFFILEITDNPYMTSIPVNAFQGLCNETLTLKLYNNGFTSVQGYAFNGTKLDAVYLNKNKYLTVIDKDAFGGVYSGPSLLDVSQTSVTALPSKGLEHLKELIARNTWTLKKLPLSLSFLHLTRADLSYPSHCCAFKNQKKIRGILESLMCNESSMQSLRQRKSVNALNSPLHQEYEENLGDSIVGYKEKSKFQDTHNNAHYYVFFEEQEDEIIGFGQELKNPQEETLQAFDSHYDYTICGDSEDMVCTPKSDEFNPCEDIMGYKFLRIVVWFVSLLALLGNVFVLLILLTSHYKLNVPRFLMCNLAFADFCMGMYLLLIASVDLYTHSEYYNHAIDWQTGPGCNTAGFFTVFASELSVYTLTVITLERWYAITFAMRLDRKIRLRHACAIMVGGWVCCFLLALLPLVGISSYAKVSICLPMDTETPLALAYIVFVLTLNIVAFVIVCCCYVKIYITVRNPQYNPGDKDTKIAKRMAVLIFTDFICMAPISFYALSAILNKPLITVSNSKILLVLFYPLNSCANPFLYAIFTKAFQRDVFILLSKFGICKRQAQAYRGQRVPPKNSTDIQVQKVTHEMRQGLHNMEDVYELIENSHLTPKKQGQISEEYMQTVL
Chain of Androgen receptor (Homo sapiens) (P10275 whole entry, looked up): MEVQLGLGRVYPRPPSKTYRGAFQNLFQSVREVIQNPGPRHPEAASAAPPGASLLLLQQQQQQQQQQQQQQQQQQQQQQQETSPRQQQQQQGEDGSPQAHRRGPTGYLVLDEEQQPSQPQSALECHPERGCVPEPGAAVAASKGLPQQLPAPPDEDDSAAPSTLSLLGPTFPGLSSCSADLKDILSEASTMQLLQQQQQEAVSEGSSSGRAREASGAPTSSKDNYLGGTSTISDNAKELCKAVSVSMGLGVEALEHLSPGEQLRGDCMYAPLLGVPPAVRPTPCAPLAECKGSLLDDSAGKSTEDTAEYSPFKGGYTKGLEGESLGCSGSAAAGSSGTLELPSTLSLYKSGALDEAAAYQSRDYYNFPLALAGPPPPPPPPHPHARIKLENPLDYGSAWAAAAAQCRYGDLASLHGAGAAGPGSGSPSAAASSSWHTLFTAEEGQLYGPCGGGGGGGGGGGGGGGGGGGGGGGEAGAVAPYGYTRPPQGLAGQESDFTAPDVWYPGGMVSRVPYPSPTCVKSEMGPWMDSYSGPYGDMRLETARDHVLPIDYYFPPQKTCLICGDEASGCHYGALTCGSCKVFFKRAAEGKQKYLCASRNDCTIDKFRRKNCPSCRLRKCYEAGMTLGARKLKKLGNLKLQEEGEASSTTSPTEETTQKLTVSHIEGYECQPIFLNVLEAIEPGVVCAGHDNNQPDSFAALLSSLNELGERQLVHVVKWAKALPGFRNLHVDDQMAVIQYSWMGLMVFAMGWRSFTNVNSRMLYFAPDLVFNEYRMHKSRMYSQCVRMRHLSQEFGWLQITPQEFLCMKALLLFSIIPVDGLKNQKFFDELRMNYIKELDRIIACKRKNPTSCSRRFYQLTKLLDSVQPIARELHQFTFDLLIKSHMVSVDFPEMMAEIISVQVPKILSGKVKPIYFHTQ

Turning to `Brc1ccccc1-c1ccccc1`, the Potency result in assay [1], in assay [2], in [3], in assay [4], in assay [5] and in assay [6] was “inactive” throughout. In addition, the Potency result in [7], in [8], in assay [9], in assay [10] and in [12] was “inactive” each time. The outcome in [11] was inactive.
`CCCCCCOc1ccc(O)cc1`: the Potency result in assay [1], in assay [13], in [4], in [5], in assay [7] and in assay [8] was “inactive” throughout. The Potency result in [14], in assay [9], in [15], in assay [16], in [17] and in assay [12] was “inactive” throughout. Further, in assay [11], the outcome was inactive.
As for `CCOC(/C=C(\C)CCC=C(C)C)OCC`, the Potency result in [1], in assay [13], in assay [3], in [5], in assay [7] and in [18] was “inactive” throughout. In addition, the Potency entry in [9], in assay [19], in assay [16] and in [17] was “inactive” throughout. Besides, the outcome in [11] was inactive.
On to `Cc1cc(C)c(C=O)c(C)c1`, for which the Potency entry in [1], in assay [13], in assay [3], in assay [5], in assay [6] and in assay [7] was “inactive” in each case. Besides, the Potency result in assay [8], in assay [9], in assay [19], in assay [10], in assay [17] and in [12] was “inactive” in each case. In addition, the molecule was classed as inactive in assay [11].
Take `OCCC(O)CO` (configuration not stated): the Potency entry in assay [1], in [13], in assay [3], in assay [5], in [7] and in assay [8] was “inactive” throughout. Also, the Potency entry in [9], in assay [19], in assay [16], in [17] and in [12] was “inactive” throughout. Moreover, in assay [11], the result was inactive.
Turning to `C/C=C/c1ccc(OC)c(OC)c1`, the Potency entry in [1], in assay [3], in assay [4], in assay [5], in [6] and in [7] was “inactive” in each case. The Potency entry in assay [8], in [14], in assay [18], in [9], in assay [19] and in assay [10] was “inactive” throughout. The Potency entry in [17] and in [12] was “inactive” in each case. The outcome in [11] was inactive.
On to `Cc1ccc(N)cc1O`, for which the Potency entry in [1], in [2], in assay [4], in assay [5], in assay [6] and in assay [7] was “inactive” in each case. For the same molecule, the Potency entry in [9] and in assay [16] was “inactive” throughout. Also, the molecule was classed as inactive in assay [11].
On to `O=C1OC(=O)c2ccc3c4c(ccc1c24)C(=O)OC3=O`, for which the Potency result in [1], in [13], in assay [3], in assay [5], in assay [6] and in [7] was “inactive” throughout. Besides, the Potency entry in assay [8], in assay [18], in assay [9], in [19], in [10] and in assay [16] was “inactive” each time. Besides, the Potency entry in [17] and in [12] was “inactive” throughout. Further, in assay [11], the result was inactive.
Turning to `O=Nc1ccc(NO)cc1`, the Potency result in [1], in [4], in assay [19], in assay [16] and in [12] was “inactive” each time. Besides, the Potency is 50.5 µM (active) in assay [13] and 14.2 µM (active) in assay [8].
For `CCCCCCCCCCCCOC(=O)c1cc(O)c(O)c(O)c1`, the Potency is 60.9 µM (active) in assay [1]; 30.5 µM (active) and 34.4 µM (active) in assay [13]; 43.1 µM (active) in assay [5]; 34.2 µM (active) and 6.11 µM (active) in assay [6]; 1.21 µM (active) and 2.17 µM (active) in [8]; 68.3 µM (active) and 61.1 µM (active) in assay [9]. The Potency in [19] is 34.2 µM (active) and 68.6 µM (active); in assay [10], 68.3 µM (active) and 68.6 µM (active); in [17] it was 68.3 µM (active) and inactive; in assay [12], 60.9 µM (active). For the same molecule, the Potency entry in [3], in assay [14] and in [16] was “inactive” in each case. Besides, the call in assay [11] was inactive.
As for `Oc1c(Br)cc(Br)c2cccnc12`, the Potency result in assay [1], in assay [2], in [3], in assay [4], in [7] and in assay [16] was “inactive” in each case. Moreover, the Potency entry in assay [17] and in assay [12] was “inactive” throughout. Besides, the figures for the Potency in assay [5], in assay [8] and in [19] were 7.5 µM (active), 2.37 µM (active) and 1.19 µM (active), respectively. For the same molecule, the call in [11] was inactive.
Regarding `CN1[C@@H]2CC[C@H]1CC(OC(=O)C(CO)c1ccccc1)C2` (some centres not stated), the Potency result in [1], in assay [2], in assay [3], in [4], in assay [5] and in assay [6] was “inactive” throughout. The Potency result in assay [9], in [10] and in assay [12] was “inactive” in each case. Besides, in assay [19], the Potency is 68.5 µM (active).
`O=C1c2c(O)ccc([N+](=O)[O-])c2C(=O)c2c([N+](=O)[O-])ccc(O)c21`: the Potency was 27.1 µM (active) in assay [1]; 27.1 µM (active) in assay [13]; 21.5 µM (active) in [4]; 17.1 µM (active) in assay [5]; 10.8 µM (active) in assay [6]; 1.52 µM (active) in [8]. Also, the Potency was 27.1 µM (active) in assay [9], 15.2 µM (active) in [19], 17.1 µM (active) in assay [10] and 24.1 µM (active) in assay [12]. In addition, the Potency entry in assay [7], in assay [14], in assay [16] and in assay [17] was “inactive” each time.
